# Experimental data: PubChem BioAssay (NCI)
# The panel holds about 83,000 compounds, 20% with a hit somewhere; the sample as a whole holds those more often.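 Negative percent growth values reflect cell death: -40 means 40% of the cells present at the start died, and -100 means all died.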 Unmarked numbers belong to inactive results. Activity calls are given as the source filed them. How the source made its calls: active means growth percent below 10; inactive means the rest.
# Key:
# Experiment in all cases: NCI-60 one-dose screen, 48 h (100 = growth as untreated, 0 = no growth, -100 = all killed)
# Conditions in all cases: 10 µM unless noted
# [1] = system: NCI-H23 lung
# [2] = system: NCI-H226 lung
# [3] = system: NCI-H322M lung
# [4] = system: HOP-62 NSCLC
# [5] = system: NCI-H460 lung
# [6] = system: NCI-H522 lung
# [7] = system: A549/ATCC NSCLC
# [8] = system: 786-0 renal
# [9] = system: COLO 205 colon
# [10] = system: DU-145 prostate
# [11] = system: K-562 leukemia
# [12] = system: MALME-3M melanoma
# [13] = system: MDA-MB-231 breast
# [14] = system: RXF 393 renal
# [15] = system: SF-268 CNS
# [16] = system: SF-295 CNS
# [17] = system: SF-539 CNS
# [18] = system: UACC-257 melanoma
# [19] = system: M14 melanoma
# [20] = system: HCT-15 colon
SMILES,growth [1],growth [2],growth [3],growth [4],growth [5],growth [6],growth [7],growth [8],growth [9],growth [10],growth [11],growth [12],growth [13],growth [14],growth [15],growth [16],growth [17],growth [18],growth [19],growth [20]
CO[C@H]1CC(O[C@@H]2/C(C)=C/C[C@@H]3C[C@@H](C[C@]4(CC[C@H](C)[C@@H](C5CCCCC5)O4)O3)OC(=O)[C@@H]3C=C(C)/C(=N/O)[C@H]4OC/C(=C\C=C\[C@@H]2C)[C@]43O)O[C@@H](C)C1O (stereo not given in full),-76.2% (active),-84.2% (active),-78% (active),-88.8% (active),-82.3% (active),-73.4% (active),-82.9% (active),-91.1% (active),-79.4% (active),-96.1% (active),-36.7% (active),-46.3% (active),-89% (active),-97.2% (active),-92.2% (active),-89.5% (active),-68.8% (active),-81.6% (active),-81.4% (active),-75.1% (active)
Cc1nc2c(O)cccc2cc1CO,94.9%,114%,165%,106%,103%,107%,109%,96.3%,142%,113%,82.8%,178%,110%,136%,99.8%,106%,93.5%,116%,110%,109%
O=C(CCc1nnc(SCc2ccccc2)s1)c1nc2ccccc2[nH]1,96.4%,102%,92.9%,105%,105%,84.4%,86.3%,91.2%,117%,107%,80.2%,83.8%,77.9%,108%,100%,92.1%,109%,111%,108%,81%
O=C(CN1CCCCC1)Sc1nnc2sc3ccccc3n12,93.1%,84.9%,111%,89.9%,103%,99.5%,109%,106%,121%,112%,99.6%,97.5%,97.4%,108%,102%,110%,101%,102%,98%,112%
O=C1c2ccccc2C(=O)c2c1cccc2-n1nnc2ccccc21,106%,103%,118%,101%,111%,86%,116%,106%,116%,108%,95.6%,132%,125%,111%,103%,120%,112%,127%,127%,102%
CC(C)c1nc(N(C)S(C)(=O)=O)nc(-c2ccc(F)cc2)c1/C=C/[C@@H](O)C[C@@H](O)CC(=O)O,109%,105%,93.9%,108%,118%,69.9%,97.9%,106%,105%,103%,130%,104%,63.7%,105%,77.5%,100%,97.6%,103%,104%,95.2%
O=C(c1nn(-c2ccc(Cl)cc2)cc1O)n1nc(C(F)(F)F)cc1-c1ccccc1,32.8%,52.7%,-1.34% (active),34.6%,34.9%,21.2%,47.4%,42.9%,7.24% (active),49.2%,18.6%,107%,54.6%,55.1%,42.3%,-0.429% (active),45.6%,53.3%,43.4%,30.2%
COc1cccc(-c2nnc(N)o2)c1,101%,103%,99.5%,102%,107%,96.8%,102%,100%,117%,107%,98.1%,106%,124%,94.6%,111%,113%,111%,92.7%,91.1%,106%
O=C(/C=C/c1cccnc1)/C=C/c1cccnc1,-5.04% (active),2.94% (active),122%,98.9%,18.5%,-91.2% (active),6.27% (active),5.1% (active),-84.8% (active),-29.6% (active),-15.2% (active),-8.19% (active),20.4%,-84.9% (active),-64% (active),41.6%,-46.1% (active),31.2%,-47.3% (active),-9.07% (active)
Cc1ccc(C(O)C2=CC(=O)c3ccccc3C2=O)cc1 (stereo not given),89.2%,94.9%,99.3%,104%,98.4%,95.7%,102%,110%,107%,111%,112%,107%,71.1%,109%,107%,97.6%,95.3%,102%,95.7%,93.3%
CC[C@H](C)C(=O)O[C@H]1C[C@@H](C)C=C2C=C[C@H](C)[C@H](CC[C@@H]3C[C@@H](O)CC(=O)O3)[C@H]21,67.8%,95.5%,54.2%,104%,102%,27.3%,102%,90.5%,99.7%,106%,104%,89.7%,-35.3% (active),97.7%,42.7%,28.8%,95.9%,83.5%,59.2%,55.1%
Cc1ccsc1/C=C/C1=NCCCN1C,97%,100%,102%,100%,116%,91%,99.7%,92.5%,101%,112%,101%,97%,99.3%,113%,111%,95.6%,119%,110%,100%,109%
COC(=O)C[C@@H]1CC=CC(=O)/C1=C(O)/C=C/c1ccccc1,-43.4% (active),-40.6% (active),-14.4% (active),-42.8% (active),-42.5% (active),-64.2% (active),-0.275% (active),-77.5% (active),-57.2% (active),-28.4% (active),3.07% (active),-60% (active),-63% (active),-83.6% (active),22.3%,-14.6% (active),-39.1% (active),-39.3% (active),-70.2% (active),-53.9% (active)
N=C(N)/N=C(\CCc1nc2ccccc2[nH]1)c1nc2ccccc2[nH]1,91.6%,93.4%,118%,97%,114%,96%,102%,107%,103%,111%,98.4%,96.9%,100%,116%,112%,120%,97.1%,109%,96.4%,106%
CCN1CCN(c2cc(-c3cn[nH]c3-c3cc(C)cc(OC)c3)nc(-c3cccnc3)n2)CC1,93.9%,99.7%,67.5%,101%,88.9%,75.6%,82.3%,58.1%,51.3%,75%,21.9%,91.9%,58.6%,61.2%,87.3%,99.9%,83%,84.8%,83.1%,19.2%
CCCCCCCCCCC[C@@H](C[C@H]1OC(=O)[C@H]1CCCCCC)OC(=O)[C@@H](CC(C)C)NC=O,70.1%,72.6%,94.2%,72.3%,42.9%,59.9%,83.6%,44.8%,81%,92.2%,45.2%,89.4%,60.9%,44.1%,65.2%,24.7%,63.1%,99.6%,62.6%,34.8%

SMILES,growth [1],growth [2],growth [3],growth [4],growth [5],growth [6],growth [7],growth [8],growth [9],growth [10],growth [11],growth [12],growth [13],growth [14],growth [15],growth [16],growth [17],growth [18],growth [19],growth [20]
c1ccc2cc(C[n+]3ccn(CCCCCCCn4cc[n+](Cc5ccc6ccccc6c5)c4)c3)ccc2c1,14.4%,59.5%,58.6%,32.6%,14.6%,5.87% (active),26.7%,95.8%,20%,49.2%,19.1%,-9.13% (active),49%,74%,34.4%,21.6%,33.4%,15.8%,47.1%,82.6%
CCOC(=O)c1c(C)nc(C)c(C(=O)OCC)c1-c1cccnc1,101%,106%,108%,94.6%,101%,95.8%,103%,94.5%,101%,116%,92.4%,111%,113%,131%,106%,112%,97.1%,108%,95%,97%
CCCCCCCCCCSc1ncnc2nc[nH]c12,36.8%,67.4%,88.5%,86.3%,65.8%,57.1%,58.5%,71.3%,113%,75%,48.5%,102%,75.3%,89.5%,83.7%,68.7%,86.8%,48.5%,94%,82.4%
Cc1c(N(C)CS(=O)(=O)O)c(=O)n(-c2ccccc2)n1C,109%,102%,96.9%,92.7%,121%,89.8%,97.1%,91.5%,115%,112%,102%,94.1%,107%,115%,115%,98.9%,106%,108%,103%,103%
COc1ccc2c(c1)C(=O)c1c-2c(OCCCN(C)C)nc2cc(Br)ccc12,75.5%,57.2%,80.7%,68%,36.2%,61.6%,24.6%,77.2%,64.6%,78.5%,53.1%,69.8%,49.9%,43.7%,69%,93.9%,67.6%,108%,91.8%,-31.3% (active)
O=C(Nc1cccc2ccccc12)c1cc2c(cc1Br)OCO2,88.6%,81%,97.8%,125%,92.9%,103%,113%,158%,76.2%,103%,97.8%,89.4%,102%,126%,104%,107%,78.6%,114%,162%,104%
COc1cc(C2CC(=O)Nc3c2cc(Br)c2ccccc32)cc(Br)c1OC (stereo not given),58.8%,27.1%,40.7%,24%,10.9%,21.3%,3.52% (active),0.846% (active),37.1%,64.7%,20.2%,39.9%,28%,35.8%,55.4%,-31.3% (active),74.4%,73.4%,48.2%,39.6%
CC1=C(C(=O)Nc2ccccc2)C(c2ccc3c(c2)OCCO3)NC(=O)N1 (stereo not given),101%,102%,107%,104%,107%,104%,98.8%,100%,105%,114%,98.5%,96.9%,118%,116%,100%,114%,100%,102%,103%,106%
CCC1=C(c2ccc(OC)cc2)C(C)(C)Oc2cc(O)c(CN3CCCC3)cc21,68.1%,97.6%,92%,71.4%,86.6%,41.5%,85.1%,59%,65.9%,93.8%,19.7%,77.2%,95.8%,79.9%,88.4%,51%,76.8%,72%,62.1%,82.2%
COc1ccc2c(c1)C(=O)c1c-2c(OCCN(C)C)nc2cc(OC)ccc12,-57.2% (active),-25.7% (active),19.7%,14.9%,-70.7% (active),-22.1% (active),-43.6% (active),36.1%,2.84% (active),29%,-47.7% (active),-39.9% (active),1.22% (active),-8.64% (active),35.7%,31.8%,15%,20.5%,11.6%,-63.4% (active)
COc1ccc2c(c1)C(=O)c1c-2c(=O)n(CCCCCCC(=O)NO)c2ccccc12,-41.9% (active),1.93% (active),-3.32% (active),-3.67% (active),3.19% (active),4.79% (active),-10.4% (active),-3.09% (active),-39.3% (active),9.94% (active),8.79% (active),-23.1% (active),-5.72% (active),-60.9% (active),10.1%,-33.7% (active),7.21% (active),-6.3% (active),-0.387% (active),13.3%
Cc1c(C)c(N2C(=O)C=CC2=O)c(C)c(C)c1N1C(=O)C=CC1=O,96.3%,108%,112%,91.6%,115%,-49.4% (active),89.6%,93.2%,78.7%,104%,77.8%,126%,114%,54.7%,110%,109%,114%,75.6%,86.5%,117%
Cc1cc(NC(=O)Nc2cccc3ccccc23)no1,92.9%,108%,105%,103%,101%,91%,96.9%,96.4%,154%,118%,92.4%,101%,112%,99.6%,108%,103%,97.2%,105%,107%,95.2%
CC(=O)c1nc2ccccc2n1CCn1cc(CC(N)C(=O)O)c2ccccc21 (stereo not given),90.3%,102%,93.6%,97.7%,115%,96.9%,103%,115%,103%,104%,92.5%,100%,77.3%,120%,110%,110%,101%,110%,103%,96.3%
CSC1=Nc2c(c(C)c(-c3ccccc3)n2CCCN2CCCCC2)C2=NC(=O)C[C@H](C)N12,63.1%,68.9%,62.1%,81.6%,38.3%,35.5%,32.2%,80.1%,-87% (active),47.6%,11.6%,56.5%,69.6%,56.4%,66.2%,38.9%,79%,41.3%,59.8%,81.2%
